In PubChem BioAssay AID2391 (Southern Research Specialized Biocontainment Screening …, 2010):
In all, about 310,000 compounds went through this assay and about 410 (0.13%) were called active. Another 2% or so got no clear call; they are omitted. The list is a sample of the results. Results with a measured potency or affinity are listed apart. Values without a mark were called inactive. No rule for the calls is given here.

Test: inhibition of RSV-induced cytopathic effect – HEp-2 cells, primary 10 µM value included (AID 2391)
Settings: at 10 µM, stronger effect = higher value

SMILES	CPE inhibition [%]
O=c1cc(CN2CCN(C/C=C/c3ccccc3)CC2)c2cc(O)c(-c3ccccc3)cc2o1	2.21
CC(=O)NCCN=C(C)c1sc2ccccc2c1O	2.52
CCCCNC(=O)CC1N=C2c3ccccc3N=C(SCC(=O)Nc3ccccc3OC)N2C1=O (centres undefined)	8.13
CCCCNC(=O)CC1N=C2c3ccccc3N=C(SCC(=O)Nc3cccc(OC)c3)N2C1=O (centres undefined)	0.81
Cn1ccnc1SCC(=O)Nc1cccc(S(=O)(=O)N2CCCCC2)c1	5.08
O=C(Nc1nc(-c2ccc(Cl)cc2Cl)cs1)C1CCCO1 (centres undefined)	7.12
COc1ccc(C(=O)NCc2nc3ccccc3[nH]2)cc1OC	1.66
COc1cc(/C=C/C(=O)NCc2nc3ccccc3[nH]2)cc(OC)c1OC	3.24
CCCSC1=C(C#N)C(c2cccs2)CC(=O)N1 (centres undefined)	0.6
CC1=C(C(=O)OC(C)C)C2(O)C(=O)c3ccccc3C2(O)N1 (centres undefined)	0.34
CC(C)CNC(=O)c1cc([N+](=O)[O-])ccc1N1CCCCC1	1.62
CC12CCC(=O)C=C1CCC1C2C(=O)CC2(C)C1CC[C@]2(O)C(=O)CO (some centres undefined)	1.47
CC(CCc1ccc(O)cc1)NCc1ccc(Cl)cc1Cl (centres undefined)	0.07
CC(CCc1ccc(O)cc1)NCCC(c1ccccc1)c1ccccc1 (centres undefined)	1.43
COc1ccc(C(=O)NCc2nnc(SCC(=O)N3CCC(C)CC3)o2)cc1	1.04
Cc1ccc(C2(c3ccc(C)cc3)CC2C(=O)NC(C)C)cc1 (centres undefined)	10.9
O=C(Nc1cccc(C(=O)Nc2cccc(C(F)(F)F)c2)c1)c1ccc(=O)[nH]c1	0.31
Cc1cc(OC(C)C(=O)NCCN2CCOCC2)c2c(C)cc(=O)oc2c1 (centres undefined)	1.3
CC(=O)Nc1ccc(S(=O)(=O)N2CCCc3ccccc32)cc1	1.45
COC(=O)Nc1ccc(S(=O)(=O)N2CCCc3ccccc32)cc1	1.75
COc1ccccc1CCNS(=O)(=O)c1cc2c3c(c1)CCN3C(=O)CC2	2.18
CC(=O)c1cc2c(cc1NC(=O)c1ccc(C)cc1)OCO2	1.4

SMILES	CPE inhibition [%]
COc1ccc(CC(=O)Nc2cccc(-c3cn4ccccc4n3)c2)cc1	20.4
Cc1cccc2nc(-c3cccc(NC(=O)c4ccc(Cl)cc4)c3)cn12	6.87
Cc1cc(Cl)cc(C)c1OCCCCn1ccnc1	0.28
Cc1cc(Cl)cc(C)c1OCCCCCn1ccnc1	16.9
Cc1cc(C(=O)Nc2ccccc2C)c2ccccc2n1	-1.47
CCn1c(SC)nnc1-c1nn(-c2ccccc2)ccc1=O	3.93
CCn1c(SCc2ccc(F)cc2)nnc1-c1nn(-c2ccccc2)ccc1=O	5.54
CCOc1ccc(Nc2ccc(S(=O)(=O)N3CCN(C)CC3)cc2[N+](=O)[O-])cc1OCC	2.73
C/C(N)=C(/C#N)C(=O)CSc1nc2ccccc2c(=O)n1-c1ccc(C)c(Cl)c1	3.58
C/C(N)=C(/C#N)C(=O)CSc1nc2ccccc2c(=O)n1-c1ccc(C)cc1	1.33
COC(=O)c1cc2n3ccccc3c(C)c(-c3ccccc3)c-2c1C(=O)OC	25.1
COC(=O)c1cc2c(C)c(C)c3ccccn3c-2c1C(=O)OC	2.03
COc1ccc(NC(=O)C2C3C=CC4(O3)C2C(=O)N(CCN2CCCCC2C)C4C(=O)NC2CCCCC2)cc1 (centres undefined)	-0.76
Cc1[nH]c2ccc(-c3nnc(SCC(=O)c4ccc(F)cc4)o3)cc2c1C	-1.57
Cc1cc(C)c(C)c(C(=O)CSc2nnc(-c3ccc4[nH]c(C)c(C)c4c3)o2)c1C	55.5
COc1cc(C)c(C(C)C)cc1S(=O)(=O)n1cnc(C)c1	11.6
Cc1cc(C)c2c(-n3cccc3)c(C(=O)NNS(=O)(=O)c3ccccc3)sc2n1	15.3
Cc1cc(C)c2c(-n3cccc3)c(C(=O)NNS(=O)(=O)c3ccc(Br)cc3)sc2n1	53.3
COc1ccc(N(CC(=O)NCc2ccc(Cl)cc2)S(=O)(=O)c2c(C)n[nH]c2C)cc1	2.71
O=C(O)c1cc(NS(=O)(=O)c2cccs2)cc(NS(=O)(=O)c2cccs2)c1	0.42
COc1ccc(-c2cc3nc(C)cc(C)n3n2)cc1	2.75
Cc1cc(C)n2nc(-c3ccccc3)cc2n1	-2.3
